Data taken from paper PMC7862700, “An all-to-all approach to the identification of sequence-specific readers for epigenetic DNA modifications on cytosine”.

Assays:
Assay in all cases: DAPPL (digital affinity profiling via proximity ligation, sequencing); 10 mM Tris-HCl pH 7.5, 50 mM NaCl, 1 mM DTT, 4% glycerol, room temperature, 30 min; GST-TFs on glutathione beads, 16-mer random dsDNA library, 0.1% formaldehyde crosslink after washing; high values mean tight binding
FEV = biological target: T1, FEV (Homo sapiens, UniProt Q99581 1-238); settings: protein: recombinant; tags: N-terminal GST; dsDNA, one strand shown
T1 sequence: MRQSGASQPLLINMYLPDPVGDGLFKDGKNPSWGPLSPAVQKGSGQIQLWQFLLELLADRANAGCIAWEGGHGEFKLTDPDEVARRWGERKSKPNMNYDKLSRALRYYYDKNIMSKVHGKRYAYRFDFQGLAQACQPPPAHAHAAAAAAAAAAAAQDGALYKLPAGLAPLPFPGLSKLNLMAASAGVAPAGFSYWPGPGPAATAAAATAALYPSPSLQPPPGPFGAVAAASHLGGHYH
Method in brief: (§1)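 Pools of DNA-barcoded human transcription factors, expressed in yeast as GST fusions on glutathione beads and combined with a tag-only sample, were incubated with 200 nmole of a 16-mer random double-stranded DNA library. Incubation took 30 min at room temperature in Tris/NaCl/DTT/glycerol buffer and was followed by washing, 0.1% formaldehyde crosslinking, proximity ligation (BsaI/T4 ligase, 1 h, 37 °C), PCR amplification and sequencing on an Illumina NextSeq500. Binding signal is the ratio of a hexamer's read frequency for a factor to its frequency for the tag-only sample.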

ETV5 = ETV5 (Homo sapiens, UniProt P41161 1-510); settings: protein: recombinant; tags: N-terminal GST; dsDNA, one strand shown
Method in brief: as §1

HSF1 = HSF1 (Homo sapiens, UniProt Q00613 1-529); settings: protein: recombinant; tags: N-terminal GST; chain copies: 3; dsDNA, one strand shown
Method in brief: as §1

SPIC = biological target: T2, SPIC (Homo sapiens, UniProt Q8N5J4 1-248); settings: protein: recombinant; tags: N-terminal GST; dsDNA, one strand shown
T2 sequence: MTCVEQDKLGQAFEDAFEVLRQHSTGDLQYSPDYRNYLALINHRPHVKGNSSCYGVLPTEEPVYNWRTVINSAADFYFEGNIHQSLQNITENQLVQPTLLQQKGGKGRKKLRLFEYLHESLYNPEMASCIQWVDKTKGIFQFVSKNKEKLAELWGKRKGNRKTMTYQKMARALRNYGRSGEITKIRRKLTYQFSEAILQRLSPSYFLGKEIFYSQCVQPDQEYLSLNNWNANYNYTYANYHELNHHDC
Method in brief: as §1

ELF4 = ELF4 (Homo sapiens, UniProt Q99607 1-663); settings: protein: recombinant; tags: N-terminal GST; dsDNA, one strand shown
Method in brief: as §1

ELK4 = biological target: T3, ELK4 (Homo sapiens, UniProt P28324-2 1-405); settings: protein: recombinant; tags: N-terminal GST; dsDNA, one strand shown
T3 sequence: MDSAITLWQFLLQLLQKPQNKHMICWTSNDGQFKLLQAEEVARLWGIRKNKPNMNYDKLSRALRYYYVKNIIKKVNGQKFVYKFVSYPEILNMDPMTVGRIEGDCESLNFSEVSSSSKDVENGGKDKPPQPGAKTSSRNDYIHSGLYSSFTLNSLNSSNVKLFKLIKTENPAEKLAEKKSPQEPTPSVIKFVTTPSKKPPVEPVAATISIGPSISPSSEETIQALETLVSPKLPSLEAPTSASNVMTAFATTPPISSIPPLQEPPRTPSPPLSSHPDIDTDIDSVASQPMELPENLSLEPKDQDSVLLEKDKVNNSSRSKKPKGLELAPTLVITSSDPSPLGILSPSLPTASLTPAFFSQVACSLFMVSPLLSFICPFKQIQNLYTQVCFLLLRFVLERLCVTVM
Method in brief: as §1

ETV2 = biological target: T4, ETV2 (Homo sapiens, UniProt O00321 1-342); settings: protein: recombinant; tags: N-terminal GST; dsDNA, one strand shown
T4 sequence: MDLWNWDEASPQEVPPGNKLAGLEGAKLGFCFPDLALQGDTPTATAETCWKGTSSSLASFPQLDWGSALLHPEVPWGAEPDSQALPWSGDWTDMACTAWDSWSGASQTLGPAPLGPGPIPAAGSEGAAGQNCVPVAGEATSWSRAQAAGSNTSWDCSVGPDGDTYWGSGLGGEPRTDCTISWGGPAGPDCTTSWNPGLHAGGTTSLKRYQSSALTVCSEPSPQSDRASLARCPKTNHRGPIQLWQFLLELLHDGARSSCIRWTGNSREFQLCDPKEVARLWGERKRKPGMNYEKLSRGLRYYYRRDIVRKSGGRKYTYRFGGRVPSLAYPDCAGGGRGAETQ
Method in brief: as §1

ELF3 = biological target: T5, ELF3 (Homo sapiens, UniProt P78545 1-371); settings: protein: recombinant; tags: N-terminal GST; dsDNA, one strand shown
T5 sequence: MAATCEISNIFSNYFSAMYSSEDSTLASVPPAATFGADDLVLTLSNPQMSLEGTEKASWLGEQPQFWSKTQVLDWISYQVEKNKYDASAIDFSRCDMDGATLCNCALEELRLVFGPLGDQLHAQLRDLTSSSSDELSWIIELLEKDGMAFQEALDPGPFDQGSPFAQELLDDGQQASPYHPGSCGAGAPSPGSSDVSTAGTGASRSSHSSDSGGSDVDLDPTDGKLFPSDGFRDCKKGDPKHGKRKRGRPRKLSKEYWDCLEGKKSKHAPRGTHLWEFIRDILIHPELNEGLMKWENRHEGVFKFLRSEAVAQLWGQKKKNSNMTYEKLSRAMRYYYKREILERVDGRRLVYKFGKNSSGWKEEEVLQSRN
Method in brief: as §1

CRX = CRX (Homo sapiens, UniProt O43186 1-299); settings: protein: recombinant; tags: N-terminal GST; dsDNA, one strand shown
Method in brief: as §1

ETV1 = ETV1 (Homo sapiens, UniProt P50549 1-477); settings: protein: recombinant; tags: N-terminal GST; dsDNA, one strand shown
Method in brief: as §1

ERF = biological target: T6, ERF (Homo sapiens, UniProt P50548 1-548); settings: protein: recombinant; tags: N-terminal GST; dsDNA, one strand shown
T6 sequence: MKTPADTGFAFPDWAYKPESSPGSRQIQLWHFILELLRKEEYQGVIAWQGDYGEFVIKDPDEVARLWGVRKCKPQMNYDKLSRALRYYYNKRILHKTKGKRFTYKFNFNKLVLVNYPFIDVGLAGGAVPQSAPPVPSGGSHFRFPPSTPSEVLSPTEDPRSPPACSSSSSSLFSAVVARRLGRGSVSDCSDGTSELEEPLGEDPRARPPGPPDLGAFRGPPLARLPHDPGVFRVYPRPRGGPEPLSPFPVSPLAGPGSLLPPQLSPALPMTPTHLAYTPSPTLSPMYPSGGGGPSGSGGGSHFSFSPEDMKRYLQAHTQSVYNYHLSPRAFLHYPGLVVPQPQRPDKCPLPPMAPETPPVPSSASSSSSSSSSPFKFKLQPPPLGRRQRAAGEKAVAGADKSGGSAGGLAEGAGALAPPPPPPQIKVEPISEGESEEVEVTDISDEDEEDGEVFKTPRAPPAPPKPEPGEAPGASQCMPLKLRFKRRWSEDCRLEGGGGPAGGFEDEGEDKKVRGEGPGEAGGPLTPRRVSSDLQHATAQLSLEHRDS
Method in brief: as §1

ETV3L = biological target: T7, ETV3L (Homo sapiens, UniProt Q6ZN32 1-361); settings: protein: recombinant; tags: N-terminal GST; dsDNA, one strand shown
T7 sequence: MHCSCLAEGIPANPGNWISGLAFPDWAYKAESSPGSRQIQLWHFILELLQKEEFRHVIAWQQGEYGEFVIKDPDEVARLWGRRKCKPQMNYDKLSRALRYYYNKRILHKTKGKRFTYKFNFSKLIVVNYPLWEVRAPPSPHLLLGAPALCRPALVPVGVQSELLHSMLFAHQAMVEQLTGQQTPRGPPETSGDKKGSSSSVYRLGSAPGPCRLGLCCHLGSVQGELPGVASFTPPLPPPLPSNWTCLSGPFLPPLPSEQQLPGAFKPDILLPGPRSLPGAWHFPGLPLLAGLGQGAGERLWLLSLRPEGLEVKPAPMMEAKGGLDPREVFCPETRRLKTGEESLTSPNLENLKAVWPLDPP
Method in brief: as §1

ETS2 = biological target: T8, ETS2 (Homo sapiens, UniProt P15036 1-469); settings: protein: recombinant; tags: N-terminal GST; dsDNA, one strand shown
T8 sequence: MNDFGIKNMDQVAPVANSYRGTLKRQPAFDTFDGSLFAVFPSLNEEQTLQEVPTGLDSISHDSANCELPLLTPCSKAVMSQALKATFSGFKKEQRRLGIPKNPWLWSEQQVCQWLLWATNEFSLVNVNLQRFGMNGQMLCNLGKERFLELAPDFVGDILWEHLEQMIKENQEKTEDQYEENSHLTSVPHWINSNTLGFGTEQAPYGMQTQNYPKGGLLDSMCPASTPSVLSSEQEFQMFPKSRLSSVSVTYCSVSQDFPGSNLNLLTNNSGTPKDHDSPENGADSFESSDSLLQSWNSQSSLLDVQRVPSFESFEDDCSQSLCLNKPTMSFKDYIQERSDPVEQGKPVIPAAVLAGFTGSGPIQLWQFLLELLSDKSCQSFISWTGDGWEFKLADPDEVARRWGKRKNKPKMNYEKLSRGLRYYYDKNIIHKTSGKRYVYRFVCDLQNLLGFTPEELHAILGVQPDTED
Method in brief: as §1

SPDEF = biological target: T9, SPDEF (Homo sapiens, UniProt O95238 1-335); settings: protein: recombinant; tags: N-terminal GST; dsDNA, one strand shown
T9 sequence: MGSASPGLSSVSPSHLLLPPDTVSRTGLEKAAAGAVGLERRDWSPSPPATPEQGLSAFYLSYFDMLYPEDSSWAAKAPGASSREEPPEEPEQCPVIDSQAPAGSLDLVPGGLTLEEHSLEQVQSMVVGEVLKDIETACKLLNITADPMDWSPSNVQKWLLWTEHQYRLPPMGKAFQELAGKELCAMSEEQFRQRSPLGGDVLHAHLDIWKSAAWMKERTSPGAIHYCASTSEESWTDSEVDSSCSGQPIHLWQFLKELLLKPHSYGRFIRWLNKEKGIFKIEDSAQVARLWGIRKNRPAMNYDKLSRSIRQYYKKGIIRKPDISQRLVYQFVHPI
Method in brief: as §1

ETV7 = biological target: T10, ETV7 (Homo sapiens, UniProt Q9Y603 1-341); settings: protein: recombinant; tags: N-terminal GST; dsDNA, one strand shown
T10 sequence: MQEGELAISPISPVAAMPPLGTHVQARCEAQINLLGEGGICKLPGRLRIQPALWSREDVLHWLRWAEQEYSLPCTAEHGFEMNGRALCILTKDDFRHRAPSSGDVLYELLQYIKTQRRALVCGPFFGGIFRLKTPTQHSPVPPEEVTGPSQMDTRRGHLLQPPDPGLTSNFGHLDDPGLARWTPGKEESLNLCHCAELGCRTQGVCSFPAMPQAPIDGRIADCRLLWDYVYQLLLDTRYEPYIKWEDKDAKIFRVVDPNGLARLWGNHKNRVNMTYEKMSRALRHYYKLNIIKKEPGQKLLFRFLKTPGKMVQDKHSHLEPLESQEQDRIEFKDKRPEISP
Method in brief: as §1

ELF5 = biological target: T11, ELF5 (Homo sapiens, UniProt Q9UKW6-2 1-255); settings: protein: recombinant; tags: N-terminal GST; dsDNA, one strand shown
T11 sequence: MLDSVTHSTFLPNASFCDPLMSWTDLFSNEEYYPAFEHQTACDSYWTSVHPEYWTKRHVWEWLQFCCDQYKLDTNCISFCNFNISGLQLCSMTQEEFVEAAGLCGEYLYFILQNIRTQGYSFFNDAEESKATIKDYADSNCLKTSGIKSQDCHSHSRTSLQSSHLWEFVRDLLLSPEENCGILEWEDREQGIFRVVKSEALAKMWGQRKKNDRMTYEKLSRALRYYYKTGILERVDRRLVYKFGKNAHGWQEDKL
Method in brief: as §1

ETV3 = biological target: T12, ETV3 (Homo sapiens, UniProt P41162-2 1-143); settings: protein: recombinant; tags: N-terminal GST; dsDNA, one strand shown
T12 sequence: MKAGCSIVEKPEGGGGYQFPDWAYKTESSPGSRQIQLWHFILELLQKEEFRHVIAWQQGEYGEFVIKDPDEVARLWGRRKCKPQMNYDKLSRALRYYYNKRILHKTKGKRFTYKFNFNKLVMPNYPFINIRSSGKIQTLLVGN
Method in brief: as §1

ETV6 = ETV6 (Homo sapiens, UniProt P41212 1-452); settings: protein: recombinant; tags: N-terminal GST; dsDNA, one strand shown
Method in brief: as §1

ELF4, sequence (Q99607 whole entry): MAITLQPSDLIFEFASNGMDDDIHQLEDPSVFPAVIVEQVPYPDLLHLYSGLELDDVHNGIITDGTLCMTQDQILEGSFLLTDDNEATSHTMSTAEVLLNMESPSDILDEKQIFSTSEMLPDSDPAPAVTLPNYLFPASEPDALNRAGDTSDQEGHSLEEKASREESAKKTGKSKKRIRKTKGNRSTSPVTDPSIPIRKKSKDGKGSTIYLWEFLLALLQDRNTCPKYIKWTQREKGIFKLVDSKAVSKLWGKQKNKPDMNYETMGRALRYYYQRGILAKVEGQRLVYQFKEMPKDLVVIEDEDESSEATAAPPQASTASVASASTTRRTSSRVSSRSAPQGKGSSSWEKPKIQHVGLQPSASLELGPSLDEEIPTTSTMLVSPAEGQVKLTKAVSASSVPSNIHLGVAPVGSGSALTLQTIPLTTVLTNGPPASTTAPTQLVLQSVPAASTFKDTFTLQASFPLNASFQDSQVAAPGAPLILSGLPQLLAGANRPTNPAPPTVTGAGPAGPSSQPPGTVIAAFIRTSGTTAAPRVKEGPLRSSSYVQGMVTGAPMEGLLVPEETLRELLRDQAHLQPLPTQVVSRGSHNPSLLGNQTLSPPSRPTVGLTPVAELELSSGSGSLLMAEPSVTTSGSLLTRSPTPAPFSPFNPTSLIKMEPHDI
ETV1, sequence (P50549 whole entry): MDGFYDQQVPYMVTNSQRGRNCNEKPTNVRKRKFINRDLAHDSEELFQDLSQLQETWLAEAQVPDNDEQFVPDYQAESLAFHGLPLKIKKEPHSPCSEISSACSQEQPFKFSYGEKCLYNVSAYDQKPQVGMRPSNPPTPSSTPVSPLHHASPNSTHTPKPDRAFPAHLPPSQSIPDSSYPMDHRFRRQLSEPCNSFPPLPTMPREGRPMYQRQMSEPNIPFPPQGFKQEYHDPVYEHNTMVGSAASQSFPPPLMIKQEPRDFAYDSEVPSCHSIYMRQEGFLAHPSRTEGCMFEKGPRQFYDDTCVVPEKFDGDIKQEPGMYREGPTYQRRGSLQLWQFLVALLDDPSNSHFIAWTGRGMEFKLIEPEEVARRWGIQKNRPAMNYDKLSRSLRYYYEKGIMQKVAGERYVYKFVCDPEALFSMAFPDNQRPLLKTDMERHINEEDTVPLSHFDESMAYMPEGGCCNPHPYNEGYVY
CRX, sequence (O43186 whole entry): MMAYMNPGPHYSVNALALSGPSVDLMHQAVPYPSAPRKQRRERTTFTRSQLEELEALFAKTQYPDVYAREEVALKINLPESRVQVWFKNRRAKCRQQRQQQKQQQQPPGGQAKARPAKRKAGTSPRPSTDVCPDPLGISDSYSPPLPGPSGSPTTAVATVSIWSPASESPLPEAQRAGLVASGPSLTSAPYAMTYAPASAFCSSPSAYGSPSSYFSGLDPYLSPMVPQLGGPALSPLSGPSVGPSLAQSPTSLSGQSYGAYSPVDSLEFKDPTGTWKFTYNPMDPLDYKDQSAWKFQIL
HSF1, sequence (Q00613 whole entry): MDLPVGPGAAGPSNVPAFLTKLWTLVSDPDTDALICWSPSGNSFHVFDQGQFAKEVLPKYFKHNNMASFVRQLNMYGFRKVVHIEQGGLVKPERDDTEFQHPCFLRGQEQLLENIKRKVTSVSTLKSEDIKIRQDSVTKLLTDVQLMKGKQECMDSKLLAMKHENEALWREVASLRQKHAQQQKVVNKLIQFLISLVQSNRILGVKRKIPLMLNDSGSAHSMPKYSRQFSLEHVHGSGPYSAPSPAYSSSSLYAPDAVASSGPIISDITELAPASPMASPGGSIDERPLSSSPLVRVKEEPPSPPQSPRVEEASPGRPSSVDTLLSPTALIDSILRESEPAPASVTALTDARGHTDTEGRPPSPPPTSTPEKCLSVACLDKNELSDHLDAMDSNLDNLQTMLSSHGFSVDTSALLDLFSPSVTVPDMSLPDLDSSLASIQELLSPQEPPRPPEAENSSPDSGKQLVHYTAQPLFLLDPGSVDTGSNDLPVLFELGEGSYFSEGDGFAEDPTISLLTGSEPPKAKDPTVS
ETV6, sequence (P41212 whole entry): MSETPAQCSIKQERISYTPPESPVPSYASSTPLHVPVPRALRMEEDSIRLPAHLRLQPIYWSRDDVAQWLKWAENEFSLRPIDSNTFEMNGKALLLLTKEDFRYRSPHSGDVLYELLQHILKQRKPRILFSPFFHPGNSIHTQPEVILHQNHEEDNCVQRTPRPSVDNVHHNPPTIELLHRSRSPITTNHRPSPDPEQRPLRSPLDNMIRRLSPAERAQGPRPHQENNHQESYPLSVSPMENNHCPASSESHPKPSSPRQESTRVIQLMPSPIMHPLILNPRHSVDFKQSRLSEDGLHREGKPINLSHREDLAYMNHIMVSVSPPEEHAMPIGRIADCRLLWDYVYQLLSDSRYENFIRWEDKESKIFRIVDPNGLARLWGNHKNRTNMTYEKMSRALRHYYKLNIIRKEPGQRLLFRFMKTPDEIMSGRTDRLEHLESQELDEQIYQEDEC
ETV5, sequence (P41161 whole entry): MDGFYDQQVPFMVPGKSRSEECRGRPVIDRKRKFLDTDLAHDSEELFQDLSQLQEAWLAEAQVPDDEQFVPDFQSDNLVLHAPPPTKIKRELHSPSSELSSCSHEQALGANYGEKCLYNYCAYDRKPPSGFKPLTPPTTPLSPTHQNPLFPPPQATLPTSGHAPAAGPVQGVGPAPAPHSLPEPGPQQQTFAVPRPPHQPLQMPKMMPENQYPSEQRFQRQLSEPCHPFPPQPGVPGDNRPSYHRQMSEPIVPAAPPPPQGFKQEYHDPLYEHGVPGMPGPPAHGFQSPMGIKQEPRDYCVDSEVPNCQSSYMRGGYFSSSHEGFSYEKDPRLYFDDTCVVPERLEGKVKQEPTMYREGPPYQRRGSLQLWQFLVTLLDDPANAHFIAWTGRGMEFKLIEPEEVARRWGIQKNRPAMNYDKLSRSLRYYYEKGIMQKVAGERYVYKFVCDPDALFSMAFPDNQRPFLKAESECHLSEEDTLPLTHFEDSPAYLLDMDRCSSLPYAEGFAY

Q: CTCCGG was tested. Which binding signal (FEV) did it give?
A: The binding signal was 2 fold enrichment (6-mer frequency, TF over GST control).

Q: What about the binding signal (ETV5) of the same sequence?
A: Its binding signal is 1.58 fold enrichment (6-mer frequency, TF over GST control).

Q: And the binding signal (HSF1)?
A: The binding signal was 1.18 fold enrichment (6-mer frequency, TF over GST control).

Q: What about the binding signal (SPIC) of the same sequence?
A: The binding signal was 1.92 fold enrichment (6-mer frequency, TF over GST control).

Q: What about the binding signal (ELF4) of the same sequence?
A: Its binding signal is 1.56 fold enrichment (6-mer frequency, TF over GST control).

Q: What about the binding signal (ELK4) of the same sequence?
A: Its binding signal is 1.58 fold enrichment (6-mer frequency, TF over GST control).

Q: And the binding signal (ETV2)?
A: The binding signal was 1.48 fold enrichment (6-mer frequency, TF over GST control).

Q: And the binding signal (ELF3)?
A: Its binding signal is 1.39 fold enrichment (6-mer frequency, TF over GST control).

Q: And the binding signal (CRX)?
A: The binding signal was 1.02 fold enrichment (6-mer frequency, TF over GST control).

Q: What about the binding signal (ETV1) of the same sequence?
A: The binding signal was 1.64 fold enrichment (6-mer frequency, TF over GST control).

Q: And the binding signal (ERF)?
A: The binding signal was 1.56 fold enrichment (6-mer frequency, TF over GST control).

Q: And the binding signal (ETV3L)?
A: The binding signal was 1.61 fold enrichment (6-mer frequency, TF over GST control).

Q: What about the binding signal (ETS2) of the same sequence?
A: Its binding signal is 1.6 fold enrichment (6-mer frequency, TF over GST control).

Q: And the binding signal (SPDEF)?
A: Its binding signal is 1.89 fold enrichment (6-mer frequency, TF over GST control).

Q: What about the binding signal (ETV7) of the same sequence?
A: The binding signal was 1.32 fold enrichment (6-mer frequency, TF over GST control).

Q: What about the binding signal (ELF5) of the same sequence?
A: Its binding signal is 1.58 fold enrichment (6-mer frequency, TF over GST control).

Q: And the binding signal (ETV3)?
A: Its binding signal is 1.62 fold enrichment (6-mer frequency, TF over GST control).

Q: And the binding signal (ETV6)?
A: The binding signal was 1.56 fold enrichment (6-mer frequency, TF over GST control).
